Data on 39 molecules can be found in PubChem BioAssay AID651599 (National Center for Advancing Translational Sciences (NCATS), 2012).

Inconclusive results are not listed. Entries that show only a call come without a potency. The source made the active and inactive calls. The call rests on the fitted dose curve; in most records, active means well fitted inhibition curve with a large enough effect; inconclusive means small, poorly fitted or top-dose-only effect; inactive means no such curve, though single readings can be large or run the other way.
Potency means the concentration at half of the fitted maximal effect.

Chain of Tumor susceptibility gene 101 protein (Homo sapiens) (Q99816 whole entry, looked up, the tested form may be a part): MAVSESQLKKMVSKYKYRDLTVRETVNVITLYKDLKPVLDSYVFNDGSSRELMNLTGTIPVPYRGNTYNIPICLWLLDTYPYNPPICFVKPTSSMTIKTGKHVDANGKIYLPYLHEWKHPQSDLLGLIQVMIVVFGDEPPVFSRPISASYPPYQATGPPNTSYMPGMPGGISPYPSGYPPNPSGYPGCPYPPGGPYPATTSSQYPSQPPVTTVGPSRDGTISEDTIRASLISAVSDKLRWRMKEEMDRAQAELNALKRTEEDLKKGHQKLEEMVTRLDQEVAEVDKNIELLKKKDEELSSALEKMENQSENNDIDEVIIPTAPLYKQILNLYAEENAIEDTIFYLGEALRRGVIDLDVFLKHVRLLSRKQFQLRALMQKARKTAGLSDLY

For the assay, the target named is Tumor susceptibility gene 101 protein (Homo sapiens) (UniProt Q99816). Description: qHTS Assay for Iinhibitors of HIV-1 Budding by Blocking the Interaction of PTAP/TSG101: Hit Validation in TR assay. To be noted: Tsg101 binding domain + Texas Red-labeled PTAP peptide, fluorescence polarization, 20 min; series mostly up to 57.5 µM. The method, boiled down:
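Fluorescence polarization: Tsg101 binding domain (10 uM final) with Texas Red-labelled PTAP peptide (50 nM final) in HEPES pH 7.5, 0.15 M NaCl, Tween 20, EDTA, TCEP; 20 min binding at room temperature after compound addition.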
(In general: Quantitative high-throughput screening tests each substance at several concentrations.)
Regarding `Cn1cc(/C=C2\SC(=S)N(NC(=O)c3ccccc3Cl)C2=O)c2ccccc21`, the Potency entry was “inactive”.
The value for `O=C(CCl)N1c2ccccc2Oc2ccc3ccccc3c21` was “inactive”.
On to `CCCCCCN1C=CC=C/C1=C/C=C(C#N)C#N`, for which the Potency result is “inactive”.
The value for `CCOC(=O)Cn1c(=O)c(-c2cc(Br)ccc2N)nc2ccccc21` was “inactive”.
For `CCCCCn1nc(-c2ccccc2)c2nc3ccccc3nc21`, the Potency result was “inactive”.
Consider `O=C1/C(=C/c2cccc(F)c2)Oc2cc(O)ccc21`, for which the Potency entry is “inactive”.
Turning to `CCOc1cc(/C=C(\C#N)c2nc(-c3cccs3)c(NC(C)=O)s2)ccc1O`, the Potency result is “inactive”.
Turning to `Cn1cc(/C=C2\SC(=S)N(NC(=O)c3ccccc3)C2=O)c2ccccc21`, the Potency result is “inactive”.
With `O=C(OCCN1C(=O)c2cccc3c(N4CCOCC4)ccc(c23)C1=O)c1ccc(Cl)cc1Cl`, the Potency result is “inactive”.
Turning to `C/C(O)=c1/ccc2cccc3nc(C)nc1c23`, the Potency entry was “inactive”.
As to `Cc1ccc(C(=O)Nc2ccc(C(=O)O)cc2)cc1S(=O)(=O)NCc1ccccc1`, the Potency entry is “inactive”.
The same measure for `Cc1c2cc(O)c(=O)cc-2oc2cc(O)c(O)cc12`: “inactive”; for `CSc1c(C#N)c(N)nc2sc(C(=O)c3ccc(Cl)c(Cl)c3)c(N)c12`: “inactive”.
On to `CC(C)(C)OC(=O)NC(Cc1ccccc1)C(=O)N1CCC(C(=O)NCC(=O)Nc2ccc(F)cc2)CC1` (centres undefined), for which the Potency entry is “inactive”.
Regarding `CCN(c1ccc(N=Cc2c(O)n(Cc3ccc(OC)cc3)c(=O)c3ccccc23)cc1)C(C)C`, the Potency entry was “inactive”.
In the case of `O=C(NCc1ccc(F)cc1)c1cccc2c1C(=O)c1ccc(N3CCC(Cc4ccccc4)CC3)cc1S2(=O)=O`, the Potency result is “inactive”.
The value for `CCN(CC)C(=O)[C@H]1CC(CC(=O)NCc2cccc(C(F)(F)F)c2)C(=O)N2CCc3c([nH]c4ccc(OC)cc34)[C@]12C` (some centres undefined) was “inactive”; that for `COc1ccc(C(=O)c2sc3nc(C)cc(-c4cccs4)c3c2N)cc1` was “inactive”; that for `CC1CCN(Cc2c(O)ccc3c2O/C(=C\c2ccco2)C3=O)CC1` was “inactive”.
The value for `Cc1ccc[n+](-c2nc([O-])sc2C=O)c1` was “inactive”.
`Cc1ccc(N2C(=O)C3C(C(=O)c4ccccc4)=NN(c4ccccc4)C3C2=O)cc1` (centres undefined): the Potency entry was “inactive”.
Consider `CC1=CC(=C(C#N)c2nc3ccccc3s2)C=C(C)N1c1ccc(F)cc1F`, for which the Potency entry was “inactive”.
For the molecule `CC1CCCN(c2nc3ccccc3nc2C(C#N)S(=O)(=O)c2ccccc2)C1` (centres undefined), the Potency result is “inactive”.
Regarding `CCOc1ccc2nc3cc(NCc4ccc(OC)cc4)ccc3c(N)c2c1`, the Potency entry is “inactive”.
On to `CN1CCc2c(sc3c2C(=O)NC(c2ccco2)N3)C1` (centres undefined), for which the Potency result was “inactive”.
Turning to `CCOc1ccc(NC(=O)c2ccc3c(c2)CCN3S(C)(=O)=O)cc1`, the Potency result is “inactive”.
For the molecule `N#CC(C(=O)NC1CC1)c1nc2ccccc2nc1N1CCCC1` (centres undefined), the Potency entry is “inactive”.
The value for `CCOC(=O)c1ccc(NC(=O)CSc2nc(-c3cccs3)cc(C(F)(F)F)c2C#N)cc1` was “inactive”; that for `CCCCN(C)C1=CC2=CC(=C(C#N)C#N)CCC2CC1` (centres undefined) was “inactive”.
For `c1ccc2c(c1)CCCN2Cc1nnnn1CC1CCCO1` (centres undefined), the Potency was 18.3 µM (active).
The same measure for `CCCCOc1ccc(C2OC34CCCCC3C(C#N)(C#N)C2(C#N)C(=N)O4)cc1` (centres undefined): “inactive”; for `O=[N+]([O-])c1cc(Cl)cc(/C=N/n2cnnc2)c1O`: “inactive”.
Consider `Cc1ccccc1-c1ccc(/C=C2/SC(N3CCOCC3)=NC2=O)o1`, for which the Potency entry was “inactive”.
Consider `CC1=CC(=C(C#N)c2nc3ccccc3s2)C=C(C)N1c1ccc(F)cc1`, for which the Potency result is “inactive”.
As for `O=C(CN1C(=O)NC(Cc2c[nH]c3ccccc23)C1=O)Nc1ccccc1C(F)(F)F` (centres undefined), the Potency entry is “inactive”.
Consider `Cc1cc(NS(=O)(=O)c2ccc(NC(=O)COc3c(C)cc(Br)cc3C)cc2)no1`, for which the Potency result was “inactive”.
As for `COc1ccc2c(C=Nc3c(C)n(C)n(-c4ccccc4)c3=O)c(O)n(Cc3ccco3)c(=O)c2c1`, the Potency entry was “inactive”.
For the molecule `CN1C(=O)c2cccc3c(N)ccc(c23)C1=O`, the Potency result was “inactive”.
For the molecule `COc1cccc2c1C(=O)c1c(O)c3c(c(O)c1C2=O)C[C@](O)(C(C)=O)C[C@H]3O[C@@H]1C[C@@H](N)[C@@H](O)[C@@H](C)O1`, the Potency result is “inactive”.
